In the library only some 21% were active in any assay of this set; here they are far more common.
Pf growth 48h: Primary qHTS for delayed death inhibitors of the malarial parasite plastid, 48 hour incubation; P. falciparum luciferase growth in erythrocytes, 48 h; Potency, µM (top dose mostly 28.7 µM), most hits filed as inhibitors; hit rate 5.9% among 310,000
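A one-generation exposure of luciferase-tagged malaria parasites in RPMI 1640/Albumax erythrocyte culture, 37 C and 5% CO2. Inhibition is inferred from decreased luminescence after adding detection reagent.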
Pf growth 96h: Primary qHTS for delayed death inhibitors of the malarial parasite plastid, 96 hour incubation; P. falciparum luciferase reporter growth, 96 h; Potency, µM (highest dose often 28.7 µM), usual class: inhibitors; hit rate 6.9% among 320,000; AID 504834, 2011
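Plates of compound plus infected erythrocytes (2% hematocrit, 0.05% parasitemia final) incubate 96 hours, 37 C, 5% CO2. Detection reagent added; reduced luminescence from the parasites' luciferase reporter flags inhibition.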
Shiga toxin inh: A qHTS for Small Molecule Inhibitors of Shiga Toxin | hit rate 9.2% among 290,000 | AID 2315, 2010 | inhibition, % at 38.7 µM | Vero cells, Shiga toxin protein synthesis inhibition reporter; in the data active means inhibition mostly above about 28%, no sharp cut-off; inactive means mostly below about 43%
NS1 inh: qHTS Assay for Inhibitors of Influenza NS1 Protein Function | hit rate 0.4% among 270,000 | AID 2326, 2010 | Potency, µM (doses to about 46.1 µM); calls by dose curve; further: actives are rising curves; nearly all actives have a fitted effect of over 50% in size
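Read-out: OD600 growth recovery of NS1-expressing budding yeast. Cells grown overnight at 30C in -URA glucose medium, washed, resuspended and diluted 1:100 in 2% galactose assay medium, pH 6.0. Same strain lacking NS1 served as positive control.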
Cycloheximide cs: Cycloheximide Counterscreen for Small Molecule Inhibitors of Shiga Toxin; cell reporter, cycloheximide protein synthesis inhibition counterscreen; hit rate 12% among 300,000; max response, %; in the data active means max response mostly above about 13%, no sharp cut-off; inactive means mostly below about 14%; further: read at 38.3 µM for the half of the compounds with a filed dose
Numbers stand for hits; – = inactive; ? = inconclusive; · = not tested or not shown; + = active, no number; [ ] = dose if it differs, or a comment. Unless noted, the call rests on the fitted dose curve; in most records, active means well fitted inhibition curve with a large enough effect; inconclusive means small, poorly fitted or top-dose-only effect, or another doubt; inactive means no such curve, though single readings can be large or run the other way.

SMILES	Pf growth 48h	Pf growth 96h	Shiga toxin inh	NS1 inh	Cycloheximide cs
COc1ccc(Cl)cc1S(=O)(=O)n1ccnc1C(C)C	·	–	–	–	–
Cc1ccc(Cn2ncc(C)c2N)o1	–	–	–	–	–
COc1ccccc1OCCn1nnc2ccccc21	–	–	103.5	–	34.1
CCN1CCN(Cc2ccc(NC(=O)Nc3ccccc3Cl)cc2)CC1	–	–	97	–	47
Cc1ccc(C(=O)COC(=O)C(C)N2C(=O)C3C4CCC(C4)C3C2=O)cc1 (configuration not stated)	–	8.3µM	–	–	–
COc1ccc(-c2[nH]ncc2CN2CCN(Cc3cccs3)CC2)cc1F	?	?	–	–	–
Cc1sc2nc(SCCN(C)C)n(-c3ccccc3)c(=O)c2c1-c1ccc(F)cc1	10.4µM	?	–	–	–
COc1cc(CNC2CCCCCC2)cc(OC)c1OC	?	–	–	–	–
CN(CCCN1CCOCC1)Cc1cn(C)nc1-c1ccccc1F	–	5.9µM	–	–	–
Cc1ccc(NC(=S)N2CCCC2)cc1C	–	–	–	–	25.0
COc1cccc(OC)c1NC(=O)C1CCCN1C(=O)Nc1cccc(Cl)c1 (configuration not stated)	–	–	–	–	–
CCN(C/C=C/C#CC(C)(C)C)Cc1cccc(OCc2cc(-c3ccsc3)cs2)c1	·	·	30.0	·	–
Cc1ccc(C(=O)COC(=O)C(C)N2C(=O)C3C4CCC(C4)C3C2=O)cc1C (configuration not stated)	–	–	–	–	–
O=C(NNC1=NC2(CCCC2)Cc2ccccc21)c1cccnc1	?	–	–	–	–
Cc1cc(C)c2nc(N3CCC(C(=O)NCc4ccccn4)CC3)sc2c1	–	–	–	·	47.3
COC(=O)c1ccc(N2CCN(S(=O)(=O)c3c(C)cc(C)cc3C)CC2)c([N+](=O)[O-])c1	11.7µM	?	–	–	–
O=C(NNC(=O)c1ccc([N+](=O)[O-])cc1C(=O)O)c1ccncc1	·	–	–	–	–
CN(C)CCn1c(=O)n(-c2ccc(F)cc2)c(=O)c2c3c(sc21)CCCCC3	?	?	–	–	–
COc1cccc(Nc2ncnc3onc(-c4ccccc4OC)c23)c1	–	–	–	–	–
O=C(CSc1ncn[nH]1)c1ccc2c(c1)OCCO2	–	–	+	–	18
C#CCOCCOCCOCCNc1nc(N2CCN(C(=O)CCCCCCCCCCNC(=O)[C@H](CCCN=C(N)N)n3cc(C[C@@H](C)CC)nn3)CC2)nc(N2CCN(C(=O)CCCCCCCCCCNC(=O)[C@@H]([C@H](C)CC)n3cc(CCCCCN)nn3)CC2)n1	3.29µM	8.28µM	·	·	·
CCN(CC)CC(O)Cn1c2ccccc2c2ccccc21 (configuration not stated)	?	·	–	–	–
Cc1csc(NC(=O)CCC(=O)c2cccs2)n1	?	?	–	·	19
O=C(Nc1ccccc1)C1=C(c2ccccc2)S(=O)(=O)CCS1(=O)=O	12µM	?	45	–	23
CCCC(=O)Nc1sc(C(=O)Nc2cccc(N)c2)c(C)c1C(=O)OC	–	–	59.4	–	51.4
SMILES	Pf growth 48h	Pf growth 96h	Shiga toxin inh	NS1 inh	Cycloheximide cs
OC(CCCCN1CCCCC1)c1ccccc1 (configuration not stated)	–	?	–	–	–
O=S(=O)(/C=C/c1ccccc1)Nc1cccc(S(=O)(=O)NC2=NCCC2)c1	–	–	–	·	–
FC(F)(F)c1ccc(/C=N/N2CCN(Cc3cccc4ccccc34)CC2)cc1	?	–	–	–	–
CN1C(=O)C[C@H](C(=O)O)[C@@H]1c1cccnc1	·	·	–	·	–
Cc1nnsc1C(=O)NNC(=O)c1cccc2ccccc12	–	–	–	–	–
COCCNC(=O)NC(=O)CN1CCCc2ccccc21	?	–	–	·	–
CN(C)/C=N/c1sc2c(c1C#N)CCCC2	–	–	116	–	35
CCOC(=O)N1CCN(Cc2nnc(-c3ccccc3C)o2)CC1	–	0.74µM	–	–	–
CC(C)c1ccc(NC(=S)Nc2ccc3[nH]c(=O)[nH]c3c2)cc1	–	–	24	–	–
CC1(C)N=C(N)N=C(N)N1c1ccc(Oc2ccc(Cl)cc2)c(Cl)c1	0.21µM	–	–	–	–
CCCCC(=O)N/N=C/c1ccc(N2CCOCC2)c([N+](=O)[O-])c1	–	?	–	–	–
CC1(C)Cc2c(sc(NC(=O)Nc3ccccc3)c2C(N)=O)CO1	–	?	–	–	33
O=C(C1CCCCN1S(=O)(=O)c1ccccc1)N1CCCCC1 (configuration not stated)	?	?	–	–	–
O=C1C2CC=CCC2C(=O)N1c1ccc(NCCc2ccccc2)c([N+](=O)[O-])c1 (configuration not stated)	–	?	–	–	–
COc1ccc(/C=C2\N=C(SC)NC2=O)cc1	–	–	120	–	–
CC1CCCN(C(=O)COC(=O)CNS(=O)(=O)c2ccc3ccccc3c2)C1 (configuration not stated)	–	–	·	·	·
CN(C)c1nc(SCc2ccccc2Cl)nc2c1CCCC2	?	?	–	–	–
Cc1ccc(OCc2ccc(C(=O)N3CCOCC3)cc2)cc1C	–	–	54	–	31
O=C(NCc1ccccn1)Nc1cccc(F)c1	–	–	39	–	26
COc1cc(CC(=O)OCC(=O)Nc2ccc([N+](=O)[O-])cc2)cc(OC)c1OC	–	–	–	–	–
COc1cccc(C=Nc2ccc3c(c2)OCCO3)c1O	–	?	107	?	75
CCOC(=O)c1oc2ccc3c(c2c1C)C(=O)CC1(CCN(C(=O)OCC)CC1)O3	2.6µM	–	–	–	–
Clc1ccc(-c2cnn3c(-c4ccncc4)ccnc23)cc1	–	–	89	·	35
O=C(CSc1nnc(CCCOc2ccc(Cl)cc2Cl)o1)Nc1ccc(C(=O)O)cc1	–	?	–	–	–
O=C(Nc1ccccc1)/C(=C/c1ccccc1)c1ccccc1	15µM	4.1µM	–	–	–
Oc1c(CN2CCc3ccccc3C2)cc(Cl)c2cccnc12	·	–	–	–	–
O=C(O)c1ccc2c(c1)C(=O)N(c1nccs1)C2=O	3.3µM	–	–	–	–
COc1ccc(NC(=O)C23CCC(C)(C(=O)O2)C3(C)C)cc1 (configuration not stated)	–	–	–	–	–
